# Screening results: PubChem, several laboratories
# SARS 3CLpro inh-1 = SARS-CoV 3CLpro protease inhibition; AID 1706; inhibition, % at 6 µM; recombinant SARS-CoV 3CLpro, quenched FRET peptide cleavage; 290,000 tested, 0.14% active; P0C6X7; in the data active = inhibition above about 12%
# PrPC surface inh = cell surface PrPC inhibition, primary TR-FRET screen | 370,000 tested, 0.43% active | inhibition, % at 13.8 µM | TR-FRET read-out | P04156 | AID 720596; in the data active = inhibition above about 24%; also: 0% = median of the test wells and 100% = reference compound wells
# BJeLR viability = BJeLR cell viability loss; 300,000 tested, 0.17% active; BJeLR (HRASV12) viability, CellTiter-Glo ATP luminescence, 48 h; AID 1554; inhibition, % (no concentration beside the values); in the data active = inhibition above about 50%
# Mtb hypoxia inh = Mtb hypoxia fluorescent reporter inhibition | fluorescence inhibition, % (no concentration beside the values) | M. tuberculosis hypoxia-regulated fluorescent reporter, fluorescence | 300,000 tested, 0.1% active; in the data active = fluorescence inhibition mostly above about 23%, no sharp cut-off; inactive = mostly below about 17%
# PrP 5UTR inh = suppresses PrP 5' UTR mRNA reporter expression | 340,000 tested, 0.35% active | cell-based PrP 5' UTR mRNA reporter, plate reader | inhibition, % (test concentration not listed) | AID 488862; in the data active = inhibition above about 52%; also: 0 = median of the neutral control wells
# RecA splice inh = inhibitors of M. tuberculosis RecA intein splicing; P9WHJ3; cell-free RecA intein splicing, fluorescence; inhibition, % (test concentration not listed); 290,000 tested, 0.75% active; AID 2221; in the data active = inhibition above about 30%;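 also: 0% = vehicle wells and 100% = reference inhibitor control wells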
# Target sequence (P9WHJ3 whole entry, looked up, canonical isoform): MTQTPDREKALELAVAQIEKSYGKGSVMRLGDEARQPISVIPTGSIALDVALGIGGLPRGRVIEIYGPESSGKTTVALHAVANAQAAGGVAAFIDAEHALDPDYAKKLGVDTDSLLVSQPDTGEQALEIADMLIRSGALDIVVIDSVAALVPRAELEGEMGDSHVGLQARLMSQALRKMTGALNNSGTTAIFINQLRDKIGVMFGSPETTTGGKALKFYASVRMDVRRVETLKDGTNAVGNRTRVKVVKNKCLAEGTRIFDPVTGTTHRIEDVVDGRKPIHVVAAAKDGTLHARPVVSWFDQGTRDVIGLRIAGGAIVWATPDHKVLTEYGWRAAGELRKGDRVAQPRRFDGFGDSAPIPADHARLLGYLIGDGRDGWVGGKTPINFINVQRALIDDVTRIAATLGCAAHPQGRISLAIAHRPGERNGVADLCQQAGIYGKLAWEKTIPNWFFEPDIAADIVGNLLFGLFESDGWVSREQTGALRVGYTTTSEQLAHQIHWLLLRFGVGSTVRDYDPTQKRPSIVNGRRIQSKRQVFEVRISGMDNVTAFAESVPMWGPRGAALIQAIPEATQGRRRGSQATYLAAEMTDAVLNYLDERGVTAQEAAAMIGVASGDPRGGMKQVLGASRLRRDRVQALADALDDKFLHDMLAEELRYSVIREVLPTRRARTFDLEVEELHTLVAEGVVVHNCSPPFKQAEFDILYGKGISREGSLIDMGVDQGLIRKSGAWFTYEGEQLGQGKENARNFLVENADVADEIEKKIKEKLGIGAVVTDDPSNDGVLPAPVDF
# SARS 3CLpro inh-2 = SARS 3CLpro inhibition, confirmation assay. 380 tested, 36% active. QFRET protease activity assay. shares compounds with SARS 3CLpro inh-1. inhibition, % at 6 µM. AID 1879; in the data active = inhibition above about 13%
# GFP chromophore = counter-screen GFP chromophore formation inhibition; shares compounds with RecA splice inh; cell-free GFP chromophore formation, fluorescence; EC50, µM; 2,100 tested, 83% active; call rule not given here
# The depositor's hits bear a star; nt = no result given. Shown are actives, neighbours in structure and some others; about 1.4% of the full set was active somewhere.
SMILES,SARS 3CLpro inh-1,PrPC surface inh,BJeLR viability,Mtb hypoxia inh,PrP 5UTR inh,RecA splice inh,SARS 3CLpro inh-2,GFP chromophore
Cc1ccc(-n2c(Cc3cccn3C)nnc2SCC(=O)Nc2ccc3c(c2)OCO3)cc1,14.0*,16.5,2.1,10.2,-12.7,nt,2.0,nt
O=C1NC(Cc2ccccc2)CO1 (stereo not given),nt,nt,nt,11.9,nt,nt,nt,nt
O=C(CCN1C(=O)C(=Cc2ccc3c(c2)OCO3)SC1=S)NNC(=O)c1cccnc1,nt,nt,nt,-4.4,nt,nt,nt,nt
Cc1ccc(S(=O)(=O)NC2CCCC2)cc1C,-0.5,-1.9,-1.3,nt,-40.4,-2.3,nt,nt
CC(=O)n1cc(N(C(=O)CCl)c2ccc(Cl)cc2)c2ccccc21,12.8*,nt,107.5*,19.9,nt,58.7*,34.6*,1.28*
CCOc1ccccc1OCCCC(=O)N1CCN(S(=O)(=O)c2cc(F)ccc2F)CC1,nt,-1.4,nt,nt,-22.0,nt,nt,nt
Cc1cc(C)c(S(=O)(=O)/N=C2\C=C(Nc3ccc(C(=O)O)cc3)C(=O)c3ccccc32)c(C)c1,12.6*,-38.3,31.3,nt,-41.7,95.8*,6.6,0.871*
COc1ccc(C2CC(c3cccs3)=NN2C(=O)CCl)cc1OC (stereo not given),74.3*,-4.2,43.9,nt,-5.6,76.6*,81.4*,4.45*
CCCN1C(=O)/C(=C/c2ccc(C)s2)SC1=Nc1ccc(OC)cc1,-1.5,-5.2,8.9,nt,-0.7,2.3,nt,nt
CC(C)C1NC(=O)c2cc([N+](=O)[O-])cc(I)c2OCCC(C(N)=O)NC(=O)C(CCC(=O)O)NC1=O (stereo not given),nt,nt,nt,-3.6,nt,nt,nt,nt
Cc1[nH]n(-c2ccccc2)c(=O)c1C(=O)c1ccc([N+](=O)[O-])cc1,2.4,-16.9,-2.2,12.7,-26.3,3.5,nt,nt
CC(=O)Nc1ccc(NC(=O)CSc2ncc(C(=O)Nc3ccc(F)cc3)c(=O)n2C)cc1,nt,1.6,-10.1,9.5,-26.9,31.8*,nt,>38
CCCCCOC(=O)c1ccc(OC(=O)c2cncc(Br)c2)cc1,3.7,-7.7,-7.1,2.3,-51.9,15.9,nt,nt
CC1CCC2C(=O)N(c3cc(Cl)ccc3OC(=O)c3ccco3)C(=O)C2C1 (stereo not given),45.9*,-6.4,-5.0,-5.9,-12.3,13.3,60.2*,nt
CN(C)S(=O)(=O)c1cccc(NC(=S)N/N=C/c2cc(Br)ccc2O)c1,15.3*,-3.7,8.0,nt,33.1,24.8,4.6,nt
COc1ccc2c(c1)OCC1C2N2C(=O)C(C)NC(=O)[C@@]2(C)C1c1ccccc1 (stereo not given in full),nt,nt,nt,4.1,nt,nt,nt,nt
NC1=NC(=Nc2cccc(S(N)(=O)=O)c2)c2ccccc21,-8.2,10.2,6.4,-1.5,-13.9,1.4,nt,nt
CCOc1cc(/C=N\NC(=O)OC(C)(C)C)ccc1OC(=O)c1ccco1,3.5,1.5,-4.1,nt,-20.4,31.3*,nt,>38
O=C(CC(=O)NN=Cc1ccc(F)cc1)NCCc1ccccc1,nt,nt,nt,7.3,nt,nt,nt,nt
O=C1CC(N2CCN(C/C=C/c3ccccc3)CC2)C(=O)N1CCc1ccccc1 (stereo not given),1.8,-0.1,-7.0,1.9,-9.6,-3.5,nt,nt
Cc1ccsc1C=Nc1ccc(O)cc1,0.1,nt,4.9,-9.2,-18.3,77.6*,nt,36.2*
Cc1ccc(C2=NN(C(=O)CCl)C(c3cccs3)C2)o1 (stereo not given),14.3*,-8.8,11.1,nt,-15.8,73.9*,59.4*,4.63*
O=C(NN=C1CCCc2ccccc21)c1cccc([N+](=O)[O-])c1,nt,nt,nt,-1.3,nt,nt,nt,nt
Nc1cc2nn(-c3ccccc3)nc2cc1Cl,12.4*,0.9,-3.4,7.0,-166.7,62.9*,-4.0,36.7*
O=C1CC(N2CCN(C/C=C/c3ccccc3)CC2)C(=O)N1Cc1cccs1 (stereo not given),16.2*,2.2,0.7,nt,-2.1,1.8,-2.2,nt
SMILES,SARS 3CLpro inh-1,PrPC surface inh,BJeLR viability,Mtb hypoxia inh,PrP 5UTR inh,RecA splice inh,SARS 3CLpro inh-2,GFP chromophore
CC(C)c1nnc(NC(=O)c2nc(S(=O)(=O)Cc3ccccc3)ncc2Cl)s1,3.4,-5.2,4.5,nt,-17.5,79.3*,nt,>38
Cc1ccc(C(=O)ON=C2CC3CCC2(C)[C@@]3(C)CBr)cc1 (stereo not given in full),nt,nt,nt,13.9,nt,nt,nt,nt
Cn1c(-c2ccccc2F)cc2onc(-c3ccccc3)c2c1=O,nt,-4.7,nt,4.8,-5.4,nt,nt,nt
O=C1C(Cl)=C(N2CCCCC2)C(=O)C(Cl)=C1c1cnc(N2CCCCC2)s1,6.4,nt,-32.3,5.4,15.1,34.9*,nt,0.45*
Cc1sc(NC(=O)CCl)c(C(=O)c2ccccc2)c1C,14.5*,-2.4,1.7,14.5,-4.9,62.9*,35.6*,31.8*
COc1ccccc1NC(=S)N1CCN(CC=Cc2ccccc2)CC1,nt,nt,nt,-3.4,nt,nt,nt,nt
Cc1nn(C)c(C(=O)NN=Cc2ccc(-c3ccccc3)cc2)c1Cl,nt,nt,nt,9.3,nt,nt,nt,nt
COc1ccc(-c2cc(N)n(S(=O)(=O)c3c(F)c(F)c(F)c(F)c3F)n2)cc1OC,13.6*,-4.9,-15.3,4.6,-17.5,97.3*,1.7,nt
CCOC(=O)C1=C(O)c2ccccc2C(=O)/C1=C\c1ccc(CC)cc1,3.6,nt,14.5,5.9,-28.0,48.6*,nt,5.08*
CNC(=S)NN=C(C)c1ccc2c(c1)OCO2,nt,nt,nt,10.4,nt,nt,nt,nt
CSCCC(C(=O)NCCCCCCCCCCC(=O)N1CCNCC1)n1cc(CCO)nn1 (stereo not given),nt,nt,nt,14.5,nt,nt,nt,nt
COC(=O)N/N=C/c1ccc(OC(=O)/C=C/c2ccco2)cc1,8.9,-8.0,-10.7,nt,nt,-1.0,nt,nt
O=C(CNc1ccccc1)NN=Cc1ccc2c(c1)OCCO2,nt,nt,nt,7.3,nt,nt,nt,nt
COc1cc(C2CC(c3cccs3)=NN2C(=O)CCl)ccc1OC(F)F (stereo not given),55.6*,0.4,95.8*,nt,-3.5,80.0*,74.0*,1.8*
Cc1cc(O)c(C(C)C)cc1N=Cc1ccccc1O,-2.5,-2.0,-2.3,2.3,-11.9,51.5*,nt,15.3*
CC1=Nc2cccc3cccc(c23)N1C,12.7*,-6.7,-8.6,nt,-8.5,77.9*,-5.1,>38
O=C(NCC1CCCCC1)c1ccc(F)c(S(=O)(=O)N2CCOCC2)c1,nt,10.5,nt,22.3,-27.4,nt,nt,nt
COc1ccc(-c2c(=O)n(OC)c3ccccc3[n+]2[O-])cc1OC,0.5,-16.5,1.2,3.8,-15.3,42.2*,nt,>38
CCc1ccc(S(=O)(=O)/N=C2\C=C(Nc3cccc(C(=O)O)c3)C(=O)c3ccccc32)cc1,5.9,-24.4,5.6,nt,-18.0,94.9*,nt,0.419*
COc1cccc(C2=CC(c3cc(OC)ccc3OC)n3nnnc3N2)c1 (stereo not given),4.1,-2.8,-3.6,2.7,-23.7,-3.0,nt,nt
CC(=O)NC1=NN(c2ccccc2)C(=O)C1,-5.1,-7.4,6.0,1.5,-24.2,82.1*,nt,36.1*
Cn1nc(-c2ccc(Cl)cc2)nc2c(=O)n(C)c(=O)nc1-2,18.1*,nt,19.3,8.5,-26.6,94.4*,48.3*,0.365*
C=CC[C@@H](CC(=O)N[C@@H](CO)Cc1ccccc1)C(=O)N[C@H](COC(=O)[C@@H](CC=C)Cc1ccc(F)cc1)Cc1ccccc1,nt,-2.7,nt,nt,3.2,nt,nt,nt
